# According to paper PMC7862700, “An all-to-all approach to the identification of sequence-specific readers for epigenetic DNA modifications on cytosine”:
# How the values were obtained:
# Experiment in all cases: DAPPL (digital affinity profiling via proximity ligation, sequencing); 10 mM Tris-HCl pH 7.5, 50 mM NaCl, 1 mM DTT, 4% glycerol, room temperature, 30 min; GST-TFs on glutathione beads, 16-mer random dsDNA library, 0.1% formaldehyde crosslink after washing; high values mean tight binding
# Details in all cases: protein: recombinant; tags: N-terminal GST; dsDNA, one strand shown
# FLI1 = target: T1, FLI1 (Homo sapiens, UniProt Q01543 1-452)
# T1 sequence: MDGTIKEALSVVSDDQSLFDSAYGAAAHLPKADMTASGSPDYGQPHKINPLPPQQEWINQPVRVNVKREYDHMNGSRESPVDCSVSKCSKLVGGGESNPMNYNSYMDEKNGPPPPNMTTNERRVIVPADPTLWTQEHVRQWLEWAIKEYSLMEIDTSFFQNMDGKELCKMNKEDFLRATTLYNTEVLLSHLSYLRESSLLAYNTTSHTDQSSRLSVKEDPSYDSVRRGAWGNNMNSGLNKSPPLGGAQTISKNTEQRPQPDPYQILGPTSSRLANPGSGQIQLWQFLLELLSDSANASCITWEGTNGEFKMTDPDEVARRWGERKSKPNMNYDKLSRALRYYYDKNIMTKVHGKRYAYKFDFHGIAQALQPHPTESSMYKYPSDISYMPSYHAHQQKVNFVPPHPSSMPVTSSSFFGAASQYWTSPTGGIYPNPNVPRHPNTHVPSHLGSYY
# Summary of the method: (§1)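 Pools were built from human transcription factors expressed in yeast as GST fusions, captured on glutathione beads and DNA-barcoded, along with a tag-only sample. Incubation with 200 nmole of a 16-mer random double-stranded DNA library lasted 30 min at room temperature in Tris/NaCl/DTT/glycerol buffer, and was followed by washing, 0.1% formaldehyde crosslinking, proximity ligation, PCR amplification and Illumina NextSeq500 sequencing. Binding signal is the quotient of each hexamer's read frequency for a factor and its frequency for the tag-only sample.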
# ELK1 = target: T2, ELK1 (Homo sapiens, UniProt P19419 1-428)
# T2 sequence: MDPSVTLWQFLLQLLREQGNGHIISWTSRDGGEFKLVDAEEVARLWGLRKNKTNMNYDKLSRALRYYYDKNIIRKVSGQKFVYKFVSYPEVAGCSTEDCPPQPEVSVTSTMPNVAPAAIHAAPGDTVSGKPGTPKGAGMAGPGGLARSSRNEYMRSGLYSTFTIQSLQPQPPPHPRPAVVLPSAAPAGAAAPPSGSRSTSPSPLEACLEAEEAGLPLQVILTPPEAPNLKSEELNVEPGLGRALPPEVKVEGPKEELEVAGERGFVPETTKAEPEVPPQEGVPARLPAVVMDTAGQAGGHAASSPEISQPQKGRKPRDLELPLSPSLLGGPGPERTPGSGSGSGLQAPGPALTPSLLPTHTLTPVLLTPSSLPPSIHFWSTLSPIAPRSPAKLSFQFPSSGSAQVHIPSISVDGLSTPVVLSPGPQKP
# Summary of the method: as §1
# GABPA = target: T3, GABPA (Homo sapiens, UniProt Q06546 1-454)
# T3 sequence: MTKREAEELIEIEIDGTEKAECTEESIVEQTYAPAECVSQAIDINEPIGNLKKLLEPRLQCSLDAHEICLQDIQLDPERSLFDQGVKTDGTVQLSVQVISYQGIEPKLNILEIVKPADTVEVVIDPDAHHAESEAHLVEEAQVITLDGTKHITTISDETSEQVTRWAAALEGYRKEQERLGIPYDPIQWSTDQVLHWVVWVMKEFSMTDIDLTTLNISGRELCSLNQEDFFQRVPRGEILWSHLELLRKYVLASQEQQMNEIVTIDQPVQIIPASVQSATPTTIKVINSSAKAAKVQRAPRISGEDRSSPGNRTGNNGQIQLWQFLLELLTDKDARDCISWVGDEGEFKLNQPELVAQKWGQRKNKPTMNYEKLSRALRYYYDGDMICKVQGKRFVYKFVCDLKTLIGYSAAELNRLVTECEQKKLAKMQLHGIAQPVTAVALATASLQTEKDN
# Summary of the method: as §1
# ERG = target: T4, ERG (Homo sapiens, UniProt P11308 1-479)
# T4 sequence: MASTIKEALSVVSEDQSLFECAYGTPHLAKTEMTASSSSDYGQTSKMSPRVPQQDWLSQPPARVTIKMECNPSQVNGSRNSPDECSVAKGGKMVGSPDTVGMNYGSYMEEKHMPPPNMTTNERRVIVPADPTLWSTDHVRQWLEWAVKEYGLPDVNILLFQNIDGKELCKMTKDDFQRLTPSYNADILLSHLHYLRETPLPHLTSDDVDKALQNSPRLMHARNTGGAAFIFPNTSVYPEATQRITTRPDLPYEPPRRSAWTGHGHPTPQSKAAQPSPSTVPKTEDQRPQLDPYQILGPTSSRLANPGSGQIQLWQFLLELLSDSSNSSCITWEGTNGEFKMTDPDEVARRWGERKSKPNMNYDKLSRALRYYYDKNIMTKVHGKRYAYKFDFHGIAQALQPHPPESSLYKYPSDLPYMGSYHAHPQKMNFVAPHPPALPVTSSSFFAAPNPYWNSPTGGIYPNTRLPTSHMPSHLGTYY
# Summary of the method: as §1
# ELF1 = ELF1 (Homo sapiens, UniProt P32519 1-619)
# Sequence of ELF1 (P32519 whole entry): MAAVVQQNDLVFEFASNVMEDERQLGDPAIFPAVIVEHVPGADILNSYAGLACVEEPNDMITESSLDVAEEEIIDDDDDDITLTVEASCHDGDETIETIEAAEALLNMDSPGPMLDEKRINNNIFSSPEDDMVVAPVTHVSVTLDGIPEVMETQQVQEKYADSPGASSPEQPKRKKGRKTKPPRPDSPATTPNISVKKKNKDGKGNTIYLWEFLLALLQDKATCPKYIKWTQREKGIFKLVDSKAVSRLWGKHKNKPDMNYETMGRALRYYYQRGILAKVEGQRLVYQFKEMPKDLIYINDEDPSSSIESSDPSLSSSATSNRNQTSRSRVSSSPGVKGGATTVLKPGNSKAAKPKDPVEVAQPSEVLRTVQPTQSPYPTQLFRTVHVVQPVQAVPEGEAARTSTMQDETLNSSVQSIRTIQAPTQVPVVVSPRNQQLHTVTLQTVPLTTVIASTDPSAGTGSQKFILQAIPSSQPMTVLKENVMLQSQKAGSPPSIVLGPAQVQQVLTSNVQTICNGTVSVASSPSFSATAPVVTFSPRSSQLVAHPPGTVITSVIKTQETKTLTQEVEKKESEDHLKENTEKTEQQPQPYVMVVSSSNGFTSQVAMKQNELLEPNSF
# Summary of the method: as §1
# EHF = target: T5, EHF (Homo sapiens, UniProt Q9NZC4 1-300)
# T5 sequence: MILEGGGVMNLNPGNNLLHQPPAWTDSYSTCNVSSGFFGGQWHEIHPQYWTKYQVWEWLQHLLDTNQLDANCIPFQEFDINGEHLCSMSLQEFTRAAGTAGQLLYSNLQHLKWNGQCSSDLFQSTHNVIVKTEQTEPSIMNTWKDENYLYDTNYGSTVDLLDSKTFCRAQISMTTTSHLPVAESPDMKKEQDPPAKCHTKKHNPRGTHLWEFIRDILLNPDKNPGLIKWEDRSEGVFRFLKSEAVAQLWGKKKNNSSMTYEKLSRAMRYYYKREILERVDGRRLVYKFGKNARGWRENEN
# Summary of the method: as §1
# SPI1 = SPI1 (Homo sapiens, UniProt P17947 1-270)
# Summary of the method: as §1
# SPIB = SPIB (Homo sapiens, UniProt Q01892 1-262)
# Sequence of SPIB (Q01892 whole entry): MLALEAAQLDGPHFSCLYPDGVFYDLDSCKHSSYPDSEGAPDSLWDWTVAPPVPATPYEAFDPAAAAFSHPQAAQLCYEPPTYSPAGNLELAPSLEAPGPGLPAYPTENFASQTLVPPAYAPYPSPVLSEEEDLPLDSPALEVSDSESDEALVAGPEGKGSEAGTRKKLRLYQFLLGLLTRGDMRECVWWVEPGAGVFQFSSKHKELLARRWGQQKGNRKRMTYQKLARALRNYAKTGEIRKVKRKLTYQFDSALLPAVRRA
# Summary of the method: as §1
# FEV = target: T6, FEV (Homo sapiens, UniProt Q99581 1-238)
# T6 sequence: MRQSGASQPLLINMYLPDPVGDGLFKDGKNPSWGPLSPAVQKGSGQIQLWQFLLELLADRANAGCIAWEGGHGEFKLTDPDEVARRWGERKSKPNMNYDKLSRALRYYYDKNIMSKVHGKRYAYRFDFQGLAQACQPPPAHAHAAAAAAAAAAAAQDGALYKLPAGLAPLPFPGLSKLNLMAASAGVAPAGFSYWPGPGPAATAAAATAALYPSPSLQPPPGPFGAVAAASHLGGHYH
# Summary of the method: as §1
# ETV5 = ETV5 (Homo sapiens, UniProt P41161 1-510)
# Sequence of ETV5 (P41161 whole entry): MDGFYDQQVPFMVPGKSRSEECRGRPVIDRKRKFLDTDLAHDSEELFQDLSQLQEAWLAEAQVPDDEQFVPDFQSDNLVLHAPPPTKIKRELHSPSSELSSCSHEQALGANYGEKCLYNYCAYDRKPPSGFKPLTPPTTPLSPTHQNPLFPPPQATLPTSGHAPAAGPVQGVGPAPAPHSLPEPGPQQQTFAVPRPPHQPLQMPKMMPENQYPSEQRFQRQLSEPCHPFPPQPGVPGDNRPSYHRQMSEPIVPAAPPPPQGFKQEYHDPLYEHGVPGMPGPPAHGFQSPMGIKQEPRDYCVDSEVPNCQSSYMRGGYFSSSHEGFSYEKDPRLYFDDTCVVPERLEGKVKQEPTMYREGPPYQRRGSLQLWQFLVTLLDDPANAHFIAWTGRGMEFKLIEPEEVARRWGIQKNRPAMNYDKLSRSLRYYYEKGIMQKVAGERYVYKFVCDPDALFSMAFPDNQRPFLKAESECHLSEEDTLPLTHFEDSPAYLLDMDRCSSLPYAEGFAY
# Summary of the method: as §1
sequence,measurement,setting,value
CTGCGG,binding signal,FLI1,"1.23 fold enrichment (6-mer frequency, TF over GST control)"
same,binding signal,ELK1,"1.26 fold enrichment (6-mer frequency, TF over GST control)"
same,binding signal,GABPA,"1.05 fold enrichment (6-mer frequency, TF over GST control)"
same,binding signal,ERG,"1.1 fold enrichment (6-mer frequency, TF over GST control)"
same,binding signal,ELF1,"1.18 fold enrichment (6-mer frequency, TF over GST control)"
same,binding signal,EHF,"1.3 fold enrichment (6-mer frequency, TF over GST control)"
same,binding signal,SPI1,"1.03 fold enrichment (6-mer frequency, TF over GST control)"
same,binding signal,SPIB,"1.09 fold enrichment (6-mer frequency, TF over GST control)"
same,binding signal,FEV,"1.07 fold enrichment (6-mer frequency, TF over GST control)"
same,binding signal,ETV5,"1.16 fold enrichment (6-mer frequency, TF over GST control)"
